Measurements as given in the supplement of paper PMC8728848.
The sample as a whole holds a higher share of the strongest signals than the screen did.

Legend:
Assay in all cases: glycan array binding signal (z-score within array); higher = stronger binding
Conditions in all cases: glycan notation: IUPAC condensed, linker removed
[1] = molecular target: Fuc(a1-2)Gal(b1-4)[Fuc(a1-3)]GlcNAc(b1-3)[Neu5Ac(a2-6)Gal(b1-4)GlcNAc(b1-6)]Gal(b1-4)Glc
Procedure, shortened: (§1)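 Glycan array data came from 3228 arrays in the Consortium for Functional Glycomics database, and only arrays with an available protein sequence were kept. Glycan names were put into IUPAC-condensed notation, and columns mapping to the same glycan were averaged. The binding signal is a within-array Z-score, averaged across arrays of one protein sequence run at different concentrations or buffers and across linkers. A negative Z-score can be read as non-binding.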

Fuc(a1-2)[Gal(a1-3)]Gal = molecular target: Fuc(a1-2)[Gal(a1-3)]Gal
Procedure, shortened: as §1

[2] = molecular target: Fuc(a1-2)[GalNAc(a1-3)]Gal(b1-4)GlcNAc(b1-2)Man(a1-3)[Fuc(a1-2)[GalNAc(a1-3)]Gal(b1-4)GlcNAc(b1-2)Man(a1-6)]Man(b1-4)GlcNAc(b1-4)[Fuc(a1-6)]GlcNAc
Procedure, shortened: as §1

[3] = molecular target: Fuc(a1-2)[GalNAc(a1-3)]Gal(b1-4)GlcNAc(b1-3)Gal(b1-4)GlcNAc(b1-3)Gal(b1-4)GlcNAc
Procedure, shortened: as §1

[4] = molecular target: Fuc(a1-2)[GalNAc(a1-3)]Gal(b1-4)[Fuc(a1-3)]GlcNAc(b1-3)GalNAc
Procedure, shortened: as §1

Fuc(b1-3)GlcNAc = molecular target: Fuc(b1-3)GlcNAc
Procedure, shortened: as §1

[5] = molecular target: Gal(a1-3)Gal(b1-4)GlcNAc(b1-3)GalNAc
Procedure, shortened: as §1

Gal(a1-6)Glc = molecular target: Gal(a1-6)Glc
Procedure, shortened: as §1

[6] = molecular target: Gal(b1-3)GlcNAc(b1-2)[Gal(b1-3)GlcNAc(b1-6)]Man(a1-6)[Gal(b1-3)GlcNAc(b1-2)Man(a1-3)]Man(b1-4)GlcNAc(b1-4)GlcNAc
Procedure, shortened: as §1

[7] = molecular target: Gal(b1-3)GlcNAc(b1-3)Gal(b1-3)GlcNAc
Procedure, shortened: as §1

[8] = molecular target: Gal(b1-3)[Fuc(a1-4)]GlcNAc
Procedure, shortened: as §1

[9] = molecular target: Gal(b1-3)[Fuc(a1-4)]GlcNAc(b1-3)Gal(b1-3)[Fuc(a1-4)]GlcNAc
Procedure, shortened: as §1

[10] = molecular target: Gal(b1-3)[GlcNAc(b1-6)]GalNAc
Procedure, shortened: as §1

Gal(b1-4)GlcNAc = molecular target: Gal(b1-4)GlcNAc
Procedure, shortened: as §1

[11] = molecular target: Gal(b1-4)GlcNAc(b1-2)Man(a1-3)Man(b1-4)GlcNAc(b1-4)GlcNAc
Procedure, shortened: as §1

[12] = molecular target: Gal(b1-4)GlcNAc(b1-2)[Gal(b1-4)GlcNAc(b1-6)]Man(a1-6)[GlcNAc(b1-4)][Gal(b1-4)GlcNAc(b1-2)Man(a1-3)]Man(b1-4)GlcNAc(b1-4)GlcNAc
Procedure, shortened: as §1

[13] = molecular target: Gal(b1-4)GlcNAc(b1-3)[Fuc(a1-3)GlcNAc(b1-6)]Gal(b1-4)Glc
Procedure, shortened: as §1

[14] = molecular target: Gal(b1-4)GlcNAc(b1-3)[GlcNAc(b1-6)]Gal(b1-4)GlcNAc
Procedure, shortened: as §1

Gal3S6S(b1-4)GlcNAc = molecular target: Gal3S6S(b1-4)GlcNAc
Procedure, shortened: as §1

Gal4S(b1-4)GlcNAc = molecular target: Gal4S(b1-4)GlcNAc
Procedure, shortened: as §1

Gal4S6S(b1-4)GlcNAc = molecular target: Gal4S6S(b1-4)GlcNAc
Procedure, shortened: as §1

Gal6S(b1-3)GlcNAc6S = molecular target: Gal6S(b1-3)GlcNAc6S
Procedure, shortened: as §1

[15] = molecular target: GalNAc(a1-3)GalNAc(a1-3)Gal(a1-4)Gal(b1-4)GlcNAc
Procedure, shortened: as §1

[16] = molecular target: GalNAc(b1-3)Gal(a1-6)Gal(b1-4)Glc
Procedure, shortened: as §1

[17] = molecular target: GalNAc(b1-4)GlcNAc(b1-2)Man(a1-3)[GalNAc(b1-4)GlcNAc(b1-2)Man(a1-6)]Man(b1-4)GlcNAc(b1-4)GlcNAc
Procedure, shortened: as §1

GalNAc6S(b1-4)GlcNAc = molecular target: GalNAc6S(b1-4)GlcNAc
Procedure, shortened: as §1

[18] = molecular target: Glc(a1-4)Glc(a1-4)Glc(a1-4)Glc
Procedure, shortened: as §1

[19] = molecular target: GlcNAc(a1-3)Gal(b1-4)GlcNAc
Procedure, shortened: as §1

[20] = molecular target: GlcNAc(a1-4)Gal(b1-3)GlcNAc
Procedure, shortened: as §1

[21] = molecular target: GlcNAc(a1-4)Gal(b1-4)GlcNAc
Procedure, shortened: as §1

[22] = molecular target: GlcNAc(a1-4)Gal(b1-4)GlcNAc(b1-3)Gal(b1-4)GlcNAc(b1-3)Gal(b1-4)GlcNAc
Procedure, shortened: as §1

[23] = molecular target: GlcNAc(b1-2)Man(a1-3)[GlcNAc(b1-4)][GlcNAc(b1-2)Man(a1-6)]Man(b1-4)GlcNAc(b1-4)[Fuc(a1-6)]GlcNAc
Procedure, shortened: as §1

[24] = molecular target: GlcNAc(b1-2)[GlcNAc(b1-4)]Man(a1-3)[GlcNAc(b1-4)][GlcNAc(b1-2)Man(a1-6)]Man(b1-4)GlcNAc(b1-4)GlcNAc
Procedure, shortened: as §1

[25] = molecular target: GlcNAc(b1-3)Gal(b1-4)GlcNAc(b1-2)[GlcNAc(b1-3)Gal(b1-4)GlcNAc(b1-6)]Man(a1-6)[GlcNAc(b1-3)Gal(b1-4)GlcNAc(b1-2)Man(a1-3)]Man(b1-4)GlcNAc(b1-4)GlcNAc
Procedure, shortened: as §1

GlcNAc(b1-3)Man = molecular target: GlcNAc(b1-3)Man
Procedure, shortened: as §1

[26] = molecular target: GlcNAc(b1-4)GlcNAc(b1-4)GlcNAc(b1-4)GlcNAc(b1-4)GlcNAc(b1-4)GlcNAc
Procedure, shortened: as §1

[27] = molecular target: GlcNAc(b1-6)Gal(b1-4)GlcNAc
Procedure, shortened: as §1

[28] = molecular target: Man(a1-3)[Man(a1-6)]Man(b1-4)GlcNAc(b1-4)GlcNAc
Procedure, shortened: as §1

[29] = molecular target: Neu5Ac(a2-3)Gal(b1-3)[Fuc(a1-4)]GlcNAc(b1-3)Gal(b1-3)[Fuc(a1-4)]GlcNAc
Procedure, shortened: as §1

[30] = molecular target: Neu5Ac(a2-3)Gal(b1-4)GlcNAc(b1-2)Man(a1-3)[Neu5Ac(a2-3)Gal(b1-4)GlcNAc(b1-2)Man(a1-6)]Man(b1-4)GlcNAc(b1-4)[Fuc(a1-6)]GlcNAc
Procedure, shortened: as §1

[31] = molecular target: Neu5Ac(a2-3)Gal(b1-4)GlcNAc(b1-3)Gal(b1-3)GlcNAc
Procedure, shortened: as §1

[32] = molecular target: Neu5Ac(a2-3)Gal(b1-4)GlcNAc(b1-3)GalNAc
Procedure, shortened: as §1

[33] = molecular target: Neu5Ac(a2-3)Gal(b1-4)GlcNAc(b1-6)GalNAc
Procedure, shortened: as §1

[34] = molecular target: Neu5Ac(a2-3)Gal(b1-4)[Fuc(a1-3)]GlcNAc(b1-3)GalNAc
Procedure, shortened: as §1

[35] = molecular target: Neu5Ac(a2-3)Gal6S(b1-4)GlcNAc
Procedure, shortened: as §1

[36] = molecular target: Neu5Ac(a2-6)Gal(b1-4)GlcNAc(b1-2)Man(a1-3)[GlcNAc(b1-2)Man(a1-6)]Man(b1-4)GlcNAc(b1-4)GlcNAc
Procedure, shortened: as §1

[37] = molecular target: Neu5Ac(a2-6)Gal(b1-4)GlcNAc(b1-2)Man(a1-6)[Man(a1-3)]Man(b1-4)GlcNAc(b1-4)GlcNAc
Procedure, shortened: as §1

[38] = molecular target: Neu5Ac(a2-6)Gal(b1-4)GlcNAc(b1-3)Gal(b1-4)GlcNAc(b1-3)GalNAc
Procedure, shortened: as §1

[39] = molecular target: Neu5Ac(a2-6)Gal(b1-4)GlcNAc(b1-3)Gal(b1-4)[Fuc(a1-3)]GlcNAc(b1-3)Gal(b1-4)[Fuc(a1-3)]GlcNAc
Procedure, shortened: as §1

Neu5Ac(a2-6)GalNAc = molecular target: Neu5Ac(a2-6)GalNAc
Procedure, shortened: as §1

[40] = molecular target: Neu5Ac(a2-6)GalNAc(b1-4)GlcNAc
Procedure, shortened: as §1

[41] = molecular target: Neu5Ac(a2-8)Neu5Ac(a2-8)Neu5Ac(a2-3)[Gal(b1-3)GalNAc(b1-4)]Gal(b1-4)Glc
Procedure, shortened: as §1

[42] = molecular target: Neu5Ac(a2-8)Neu5Ac(a2-8)Neu5Ac(a2-8)Neu5Ac(a2-3)[GalNAc(b1-4)]Gal(b1-4)Glc
Procedure, shortened: as §1

Neu5Gc(a2-6)GalNAc = molecular target: Neu5Gc(a2-6)GalNAc
Procedure, shortened: as §1

B1: Clrb (Mus musculus) (protein)
chain: ITGATKTEQIPVNKTYAACPQNWIGVENKCFYFSEYPSNWTFAQAFCMAQEAQLARFDNQDELNFLMRYKANFDSWIGLHRESSEHPWKWTDNTEYNNTIPIRGEERFAYLNNNGISSTRIYSLRMWICSKLNSYSLHCQTPFFPSGTKHHHHHHHHG
- glycan array binding signal (z-score) [1]: -0.359
- glycan array binding signal (z-score) (Fuc(a1-2)[Gal(a1-3)]Gal): -0.293
- glycan array binding signal (z-score) [2]: -0.417
- glycan array binding signal (z-score) [3]: -0.215
- glycan array binding signal (z-score) [4]: -0.299
- glycan array binding signal (z-score) (Fuc(b1-3)GlcNAc): -0.294
- glycan array binding signal (z-score) [5]: -0.505
- glycan array binding signal (z-score) (Gal(a1-6)Glc): -0.176
- glycan array binding signal (z-score) [6]: -0.249
- glycan array binding signal (z-score) [7]: -0.431
- glycan array binding signal (z-score) [8]: -0.303
- glycan array binding signal (z-score) [9]: -0.404
- glycan array binding signal (z-score) [10]: -0.186
- glycan array binding signal (z-score) (Gal(b1-4)GlcNAc): -0.146
- glycan array binding signal (z-score) [11]: -0.355
- glycan array binding signal (z-score) [12]: -0.157
- glycan array binding signal (z-score) [13]: -0.386
- glycan array binding signal (z-score) [14]: 5.13
- glycan array binding signal (z-score) (Gal3S6S(b1-4)GlcNAc): -0.099
- glycan array binding signal (z-score) (Gal4S(b1-4)GlcNAc): -0.31
- glycan array binding signal (z-score) (Gal4S6S(b1-4)GlcNAc): -0.101
- glycan array binding signal (z-score) (Gal6S(b1-3)GlcNAc6S): -0.357
- glycan array binding signal (z-score) [15]: -0.541
- glycan array binding signal (z-score) [16]: -0.023
- glycan array binding signal (z-score) [17]: 4.64
- glycan array binding signal (z-score) (GalNAc6S(b1-4)GlcNAc): 4.38
- glycan array binding signal (z-score) [18]: -0.498
- glycan array binding signal (z-score) [19]: 5.77
- glycan array binding signal (z-score) [20]: 3.81
- glycan array binding signal (z-score) [21]: 4.2
- glycan array binding signal (z-score) [22]: 5.29
- glycan array binding signal (z-score) [23]: 4.51
- glycan array binding signal (z-score) [24]: 4.02
- glycan array binding signal (z-score) [25]: 0.54
- glycan array binding signal (z-score) (GlcNAc(b1-3)Man): -0.377
- glycan array binding signal (z-score) [26]: 7.67
- glycan array binding signal (z-score) [27]: 1.87
- glycan array binding signal (z-score) [28]: -0.297
- glycan array binding signal (z-score) [29]: -0.359
- glycan array binding signal (z-score) [30]: -0.226
- glycan array binding signal (z-score) [31]: -0.383
- glycan array binding signal (z-score) [32]: -0.44
- glycan array binding signal (z-score) [33]: -0.392
- glycan array binding signal (z-score) [34]: -0.205
- glycan array binding signal (z-score) [35]: -0.365
- glycan array binding signal (z-score) [36]: -0.472
- glycan array binding signal (z-score) [37]: -0.503
- glycan array binding signal (z-score) [38]: -0.628
- glycan array binding signal (z-score) [39]: -0.211
- glycan array binding signal (z-score) (Neu5Ac(a2-6)GalNAc): -0.508
- glycan array binding signal (z-score) [40]: 4.69
- glycan array binding signal (z-score) [41]: -0.421
- glycan array binding signal (z-score) [42]: -0.449
- glycan array binding signal (z-score) (Neu5Gc(a2-6)GalNAc): -0.377
